Among all 5,500 compounds or so, about 2,000 (36%) were called active. Not shown: some 18% with an inconclusive outcome. No stated cut-off is given here; in the data, active means normalized growth mostly below about 0.91 (no sharp cut-off); inconclusive means no clear call, values can overlap the other calls; inactive means mostly above about 0.92. This is one part of the list.
Test: chemical genetic growth profiling, strain panel (AID 1159580);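 further: tested at 20 µM; growth read once vehicle control cultures reached saturation at 30 °C; 1 = growth at the plate median or of vehicle wells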
Conditions: growth OD

Measured: normalized growth

CN1CC(=O)N=C1N
inactive: S. cerevisiae deletion strains, locus YJR043C, strain POL32, stronger effect = lower value 1.01 | S. cerevisiae deletion strains, locus YJR066W, strain TOR1, stronger effect = lower value 0.902 | S. cerevisiae deletion strains, locus YJR075W, strain HOC1, stronger effect = lower value 1.01 | S. cerevisiae deletion strains, locus YKL009W, strain mrt4, stronger effect = lower value 1.05 | S. cerevisiae deletion strains, locus YKL068W, stronger effect = lower value 0.996 | S. cerevisiae deletion strains, locus YKL085W, strain MDH1 (second series), stronger effect = lower value 0.998 | S. cerevisiae deletion strains, locus YKL085W, strain MDH1, stronger effect = lower value 0.998 | S. cerevisiae deletion strains, locus YKL160W, strain elf1, stronger effect = lower value 1.01 | S. cerevisiae deletion strains, locus YKR001C, strain vps1, stronger effect = lower value 1.01 | S. cerevisiae deletion strains, locus YKR026C, strain gcn3, stronger effect = lower value 0.994 | S. cerevisiae deletion strains, locus YKR091W, strain srl3, stronger effect = lower value 1.02 | S. cerevisiae deletion strains, locus YLL001W, strain dnm1, stronger effect = lower value 1.01 | S. cerevisiae deletion strains, locus YLL026W, stronger effect = lower value 1.02 | S. cerevisiae deletion strains, locus YLL041C, strain sdh2, stronger effect = lower value 1.02 | S. cerevisiae deletion strains, locus YLR027C, strain aat2, stronger effect = lower value 1.03 | S. cerevisiae deletion strains, locus YLR039C, strain RIC1, stronger effect = lower value 1.04 | S. cerevisiae deletion strains, locus YLR058C, strain SHM2, stronger effect = lower value 1.01 | S. cerevisiae deletion strains, locus YLR102C, strain apc9, stronger effect = lower value 0.992 | S. cerevisiae deletion strains, locus YLR113W, strain HOG1, stronger effect = lower value 0.94 | S. cerevisiae deletion strains, locus YLR221C, strain rsa3, stronger effect = lower value 1.05 | S. cerevisiae deletion strains, locus YLR258W, strain gsy2, stronger effect = lower value 1.03 | S. cerevisiae deletion strains, locus YLR262C, strain YPT6 (second series), stronger effect = lower value 1.09 | S. cerevisiae deletion strains, locus YLR262C, strain YPT6, stronger effect = lower value 1.08 | S. cerevisiae deletion strains, locus YLR268W, strain sec22, stronger effect = lower value 0.977 | S. cerevisiae deletion strains, locus YLR320W, strain mms22, stronger effect = lower value 1.07 | S. cerevisiae deletion strains, locus YLR330W, strain CHS5, stronger effect = lower value 1.01 | S. cerevisiae deletion strains, locus YLR342W, strain FKS1 (second series), stronger effect = lower value 0.984 | S. cerevisiae deletion strains, locus YLR342W, strain FKS1, stronger effect = lower value 1.03 | S. cerevisiae deletion strains, locus YLR357W, strain rsc2, stronger effect = lower value 1.01 | S. cerevisiae deletion strains, locus YLR370C, strain arc18, stronger effect = lower value 1.02 | S. cerevisiae deletion strains, locus YLR371W, strain rom2, stronger effect = lower value 0.985 | S. cerevisiae deletion strains, locus YLR384C, strain iki3, stronger effect = lower value 1.01 | S. cerevisiae deletion strains, locus YLR418C, strain cdc73, stronger effect = lower value 0.98 | S. cerevisiae deletion strains, locus YML016C, strain PPZ1, stronger effect = lower value 1.01 | S. cerevisiae deletion strains, locus YML032C, strain rad52, stronger effect = lower value 0.987 | S. cerevisiae deletion strains, locus YML120C, strain ndi1, stronger effect = lower value 1.03 | S. cerevisiae deletion strains, locus YML124C, strain tub3, stronger effect = lower value 0.992 | S. cerevisiae deletion strains, locus YMR058W, strain fet3, stronger effect = lower value 1.04 | S. cerevisiae deletion strains, locus YMR078C, strain ctf18, stronger effect = lower value 1 | S. cerevisiae deletion strains, locus YMR125W, strain sto1, stronger effect = lower value 1.02 | S. cerevisiae deletion strains, locus YMR129W, stronger effect = lower value 1.01 | S. cerevisiae deletion strains, locus YMR205C, strain PFK2, stronger effect = lower value 1.08 | S. cerevisiae deletion strains, locus YMR223W, strain ubp8, stronger effect = lower value 0.992 | S. cerevisiae deletion strains, locus YMR231W, strain pep5, stronger effect = lower value 1.01 | S. cerevisiae deletion strains, locus YMR307W, strain GAS1, stronger effect = lower value 0.998 | S. cerevisiae deletion strains, locus YNL067W, strain RPL9B, stronger effect = lower value 1.01 | S. cerevisiae deletion strains, locus YNL071W, strain lat1, stronger effect = lower value 1.03 | S. cerevisiae deletion strains, locus YNL128W, strain TEP1, stronger effect = lower value 1.04 | S. cerevisiae deletion strains, locus YNL183C, strain NPR1, stronger effect = lower value 0.893 | S. cerevisiae deletion strains, locus YNL209W, strain ssb2, stronger effect = lower value 1.03 | S. cerevisiae deletion strains, locus YNL233W, strain BNI4, stronger effect = lower value 1.01 | S. cerevisiae deletion strains, locus YNL248C, strain rpa49, stronger effect = lower value 1.02 | S. cerevisiae deletion strains, locus YNL250W, strain rad50, stronger effect = lower value 0.996 | S. cerevisiae deletion strains, locus YNL271C, strain bni1, stronger effect = lower value 0.991 | S. cerevisiae deletion strains, locus YNL298W, strain CLA4, stronger effect = lower value 0.988 | S. cerevisiae deletion strains, locus YNL307C, strain MCK1, stronger effect = lower value 0.98 | S. cerevisiae deletion strains, locus YNL322C, strain KRE1 (second series), stronger effect = lower value 1.02 | S. cerevisiae deletion strains, locus YNL322C, strain KRE1, stronger effect = lower value 1.01 | S. cerevisiae deletion strains, locus YNR049C, strain mso1, stronger effect = lower value 1.01 | S. cerevisiae deletion strains, locus YNR052C, strain pop2, stronger effect = lower value 0.991 | S. cerevisiae deletion strains, locus YOL012C, strain htz1 2.03 | S. cerevisiae deletion strains, locus YOL147C, strain pex11, stronger effect = lower value 0.99 | S. cerevisiae deletion strains, locus YOR001W, strain rrp6, stronger effect = lower value 1.02 | S. cerevisiae deletion strains, locus YOR061W, strain CKA2, stronger effect = lower value 1.01 | S. cerevisiae deletion strains, locus YOR069W, strain VPS5, stronger effect = lower value 1.01 | S. cerevisiae deletion strains, locus YOR070C, strain gyp1, stronger effect = lower value 1.03 | S. cerevisiae deletion strains, locus YOR080W, strain dia2, stronger effect = lower value 1.02 | S. cerevisiae deletion strains, locus YOR083W, strain WHI5, stronger effect = lower value 1.01 | S. cerevisiae deletion strains, locus YOR106W, strain vam3, stronger effect = lower value 1.02 | S. cerevisiae deletion strains, locus YOR136W, strain idh2, stronger effect = lower value 0.996 | S. cerevisiae deletion strains, locus YOR144C, strain elg1, stronger effect = lower value 0.997 | S. cerevisiae deletion strains, locus YOR184W, strain ser1, stronger effect = lower value 1.03 | S. cerevisiae deletion strains, locus YOR231W, strain MKK1, stronger effect = lower value 0.964 | S. cerevisiae deletion strains, locus YOR265W, strain rbl2, stronger effect = lower value 1.01 | S. cerevisiae deletion strains, locus YOR270C, strain vph1, stronger effect = lower value 1.11 | S. cerevisiae deletion strains, locus YOR290C, strain snf2, stronger effect = lower value 1.02 | S. cerevisiae deletion strains, locus YOR316C, strain cot1, stronger effect = lower value 0.993 | S. cerevisiae deletion strains, locus YPL051W, strain arl3, stronger effect = lower value 1.02 | S. cerevisiae deletion strains, locus YPL055C, strain LGE1, stronger effect = lower value 1.03 | S. cerevisiae deletion strains, locus YPL078C, strain atp4, stronger effect = lower value 1.02 | S. cerevisiae deletion strains, locus YPL106C, strain sse1, stronger effect = lower value 1.02 | S. cerevisiae deletion strains, locus YPL240C, strain hsp82, stronger effect = lower value 1.02 | S. cerevisiae deletion strains, locus YPL256C, strain CLN2, stronger effect = lower value 0.946 | S. cerevisiae deletion strains, locus YPR119W, strain clb2, stronger effect = lower value 0.991 | S. cerevisiae deletion strains, locus YPR141C, strain kar3, stronger effect = lower value 0.989 | S. cerevisiae deletion strains, locus YPR163C, strain tif3, stronger effect = lower value 0.982 | S. cerevisiae deletion strains, locus YPR167C, strain met16, stronger effect = lower value 0.979 | S. cerevisiae deletion strains, strain wtn01, stronger effect = lower value 0.974 | S. cerevisiae strains, strain wild type, stronger effect = lower value 1.01

From PubChem BioAssay AID1159580 (chemical genetic matrix, 2015)
